Compounds without any hit were thinned out: in the full panel of roughly 83,000, 20% have a hit.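 Step 1: grow cells in 96-well plates. Step 2: add test compound at a single concentration. Step 3: incubate 48 h. Step 4: record percent growth.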 A number with no mark means an inactive call. Active and inactive are the calls of the source.
Tested on: HOP-62 NSCLC
Test: NCI-60 one-dose screen, 48 h (100 = growth as untreated, 0 = no growth, -100 = all killed)
Settings: 10 µM unless noted
Description: Growth inhibition of the HOP-62 human Non-Small Cell Lung tumor cell line is measured as a screen for anti-cancer activity. Cells are grown in 96 well plates and exposed to the test compound for 48 hours. Compounds are tested at a single concentration, which is 10^-5 M for most compounds. The reported endpoint is percent growth (GI% or GIPRCNT), where numbers from 0 - 100% represent growth inhibition, and numbers from -100% - 0 represent cell death. For example, a value of 40 represents 60% growth inhibition. A value of 0 means no net growth occurred over the course of the experiment. A value of -40 indicates 40% of cells at the beginning of the experiment died by the end of the experiment. A value of -100 means all cells are dead at the end of the experiment.
NCI-60 Human Tumor Cell Lines Screen was performed using the standard one-dose NCI protocol, which is described in more detail at https://dtp.cancer.gov/discovery_development/nci-60/default.htm.
Compounds with GIPRCNT values below 10 were considered active. Activity score was based on GIPRCNT using the following formula: […]
Score is 0 for GIPRCNT values of 100 or above, 50 for GIPRCNT values of 0, and 100 for GIPRCNT values of -100.

Question: With `CCCCc1n(Cc2ccc3ccccc3c2)cc[n+]1Cc1ccc2ccccc2c1` as the compound, how does the growth read?
Answer: -2.71% (active)

Question: With `CCCCCCCCCCCCC1CCCC(C)C1` (stereo not given) as the compound, how does the growth read?
Answer: 90.5%

Question: How did the growth turn out when `c1ccc(COc2ccc(Nc3ncnc4c3cnn4-c3ccccc3)cc2)cc1` was run?
Answer: 104%

Question: Which growth does the source give for `CC1=C([Se]CC(OC(=O)[C@@H](CSSC(C)(C)C)NC(=O)C(C)(C)C)C(=O)NCCCCCC(=O)OCc2ccccc2)C(=O)c2ccccc2C1=O` (stereo not given in full) here?
Answer: -95% (active)

Question: For `CC12CCC3C(=CCc4cc(O)ccc43)C1CCC2=O` (stereo not given), which growth is on record?
Answer: 99.2%

Question: For `O=C(/C=C/c1ccc(C(F)(F)F)cc1)c1ccc(Nc2nc(NCCO)nc(NCCO)n2)cc1`, which growth is on record?
Answer: 22.3%

Question: For `CC(=O)Nc1c(Cl)cc2c(c1Cl)Cc1cc([N+](=O)[O-])ccc1-2`, which growth is on record?
Answer: 69.6%

Question: With `N#Cc1c(NC(=O)c2ccco2)[n+]([O-])c2ccccc2[n+]1[O-]` as the compound, how does the growth read?
Answer: 82.9%

Question: With `O=C(CC1Sc2ccccc2NC1=O)NNc1cccc(Cl)c1Cl` (stereo not given) as the compound, how does the growth read?
Answer: 84.6%

Question: How did the growth turn out when `CS(=O)(=O)N1CCN(Cc2cc3nc(-c4cccc5[nH]ncc45)nc(N4CCOCC4)c3s2)CC1` (tested in a mixture with another compound) was run?
Answer: 23.6%

Question: `Cc1ccc2nc3c(n2c1)C(=O)C(=O)c1ccccc1-3` was tested. Which growth did it give?
Answer: -74.9% (active)

Question: For `NS(=O)(=O)c1ccc(-n2ncc3c(NC4CCCCC4)ncnc32)cc1`, which growth is on record?
Answer: 101%

Question: For `OC(c1ccccc1)C(NCc1ccccc1)c1ccccc1` (stereo not given), which growth is on record?
Answer: 90.5%

Question: With `CCCCCc1c(C)[nH]c(/C=C2\N=C(c3ccc[nH]3)C=C2Oc2ccc(Cl)cc2)c1C` as the compound, how does the growth read?
Answer: -6.67% [100 µM] (active)

Question: Which growth does the source give for `CCC(C)C1NC(=O)C(CCNCS(=O)(=O)O)NC(=O)C(NC(=O)C(CCNCS(=O)(=O)O)NC(=O)C(NC(=O)C(CCNCS(=O)(=O)O)NC(=O)CCCCC(C)C)C(C)O)CCNC(=O)C(C(C)O)NC(=O)C(CCNCS(=O)(=O)O)NC(=O)C(CCNCS(=O)(=O)O)NC(=O)C(C(C)CC)NC1=O` (stereo not given) here?
Answer: 46.8%

Question: `FC(F)(F)c1ccc(-c2cnc(-c3nn[nH]n3)nc2NC2CCCCCC2)cc1` was tested. Which growth did it give?
Answer: 63.7% [50 µM]

Question: Which growth does the source give for `COc1cc(/C=C/c2cc(/C=C/c3ccc(O)c(OC)c3)n(C(=O)Cc3ccccc3)n2)ccc1O` here?
Answer: 2.82% (active)

Question: For `O=C(Nc1ccc(Cl)cc1)Nc1nc2ccc(OC(F)(F)F)cc2o1`, which growth is on record?
Answer: 114%

Question: With `O=C(CNc1ccc2c(c1)C(=O)c1ccccc1C2=O)Nc1ccc2c(c1)C(=O)c1ccccc1C2=O` as the compound, how does the growth read?
Answer: -86.5% (active)

Question: Which growth does the source give for `Cn1c(=O)c2[nH]c(=S)n(Cc3ccccc3)c2n(C)c1=O` here?
Answer: 70%

Question: For `O=C(CSc1nnc(-c2cc(-c3ccccc3)nc3ccccc23)o1)c1ccc(Br)cc1`, which growth is on record?
Answer: 101%

Question: How did the growth turn out when `O=C(N/N=C/c1cccc(O)c1O)c1ccccc1` was run?
Answer: 25.9%

Question: With `CCCCCCCCCCN1CCC(N2CCCCC2)CC1` as the compound, how does the growth read?
Answer: -64.7% (active)

Question: How did the growth turn out when `O=C1/C(=C/c2ccccc2O)C(=S)SN1Cc1ccco1` was run?
Answer: 92.7%

Question: How did the growth turn out when `COc1ccc(-c2cc(-c3nnc(SCC(=O)Nc4ccc(C(C)=O)cc4)n3-c3ccccc3)c3ccccc3n2)cc1OC` was run?
Answer: 84%

Question: `COc1ccc(CC(=O)Nc2nn3c(-c4cc(C(F)(F)F)cc(C(F)(F)F)c4)nnc3s2)cc1` was tested. Which growth did it give?
Answer: 98.9%

Question: `N#CC1c2ccccc2C=CN1C(=O)N(c1ccccc1)c1ccccc1` (stereo not given) was tested. Which growth did it give?
Answer: 101%

Question: `CC(=O)N1N=C(c2ccc3c(c2)OCO3)CC1c1c(C)nn(-c2ccccc2)c1N(C)Cc1ccccc1` (stereo not given) was tested. Which growth did it give?
Answer: 77.1%

Question: For `CCSc1nc(Nc2ccc(S(=O)(=O)Nc3ccon3)cc2)c(C#N)c(-c2cccc(Br)c2)n1`, which growth is on record?
Answer: 93.9%

Question: `Cc1c2oc3c(C)ccc(C(=O)OC(C)C4NC(=O)C(C(C)C)N(C)C(=O)CN(C)C(=O)C5CCCN5C(=O)C(C(C)C)NC4=O)c3nc-2c(C(=O)OC(C)C2NC(=O)C(C(C)C)N(C)C(=O)CN(C)C(=O)C3CCCN3C(=O)C(C(C)C)NC2=O)c(N)c1=O` (stereo not given) was tested. Which growth did it give?
Answer: -20.4% (active)

Question: `COc1cccc(-c2nc(-c3ccc(N)cc3)co2)c1` was tested. Which growth did it give?
Answer: 108%

Question: How did the growth turn out when `C[C@]12CCC(=O)C=C1CCC1C2[C@@H](O)C[C@@]2(C)C1CC[C@]2(O)C(=O)COC(=O)CCC(=O)O` (stereo not given in full) was run?
Answer: 112%

Question: Which growth does the source give for `COc1cc(-c2nnc(-c3nc(-c4cc(OC)c(OC)c(OC)c4)n4ccccc34)o2)ccc1N` here?
Answer: 89%

Question: Which growth does the source give for `[N-]=[N+]=NCc1ncc(-c2ccc(C(F)(F)F)cc2)c(NC2CCCCCC2)n1` here?
Answer: 87% [50 µM]

Question: Which growth does the source give for `C(#Cc1ccccc1C#Cc1ccccn1)c1ccc(OCCCCCCOc2ccc(C#Cc3ccccc3C#Cc3ccccn3)cc2)cc1` here?
Answer: 38.2%

Question: With `CC(C)C[C@H](NC(=O)/C=C/Cn1ccc2ccccc2c1=O)B(O)O` as the compound, how does the growth read?
Answer: 44.8%

Question: Which growth does the source give for `COc1cccc(C2=NN(C(C)=O)C(c3cc(OC)c(OC)c(OC)c3)C2)c1` (stereo not given) here?
Answer: 31.5%

Question: For `O=C(Nc1cccc(Cl)c1)Nc1cccc(Cl)c1`, which growth is on record?
Answer: 88.2%

Question: `O=[N+]([O-])c1cc([N+](=O)[O-])c(N2CCCC2)cc1NN=C(c1ccc(O)cc1)c1ccc(O)cc1` was tested. Which growth did it give?
Answer: 23.3%

Question: Which growth does the source give for `Cc1ccc(C2=Nc3c(ccc4c(C)c(C)c(=O)oc34)OC2)cc1` here?
Answer: 97.3%

From PubChem BioAssay (NCI)
